Sampled rows, rich in hits. Any-hit rate of the full collection: about 19%.
TDP1 cell CPT = DT40-hTDP1 cell growth loss with CPT; chicken DT40 Tdp1-/-;hTDP1 cells + 20 nM CPT, ATP luminescence, 48 h; Potency, µM (top dose mostly 46.2 µM), for inactives: at the highest dose activity change, negative = growth inhibition, hits mostly inhibitors; 12% of 420,000 active; further: nearly all actives have a fitted effect of over 55% in size
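Chicken DT40 Tdp1-/- cells complemented with human TDP1, 400 cells/well, exposed to compounds plus 20 nM camptothecin for at least 48 h at 37 C; viability read as ATP content by CellTiter-Glo luminescence.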
HT1080 IDH1KD tx = HT-1080 IDH1 knockdown cell toxicity (counter line); 2% of 360,000 active; Potency, µM (titrated, usually from 46.1 µM), inactives show top-dose activity, negative = toxicity, usual class: cytotoxic; HT-1080 IDH1 knockdown viability, ATP luminescence, 48 h;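 further: 0% = DMSO wells and -100% = cell-free medium wells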
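IDH1KD HT-1080 cells, 750/well, RPMI + 5% FBS; compound pinned after 2 h settling; 48 h, 37 °C; CellTiter-Glo luminescence; % activity normalised to DMSO and no-cell wells; curves fitted, classed by r2 and efficacy.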
TDP1 cell noCPT = qHTS for Inhibitors of human tyrosyl-DNA phosphodiesterase 1 (TDP1): qHTS in cells in absence of CPT | DT40 Tdp1-/- hTDP1 cells, no CPT, ATP luminescence, 48 h | Potency, µM (highest dose often 46.2 µM), for the others: at the highest dose activity change, negative = growth inhibition, hits mostly inhibitors | 15% of 420,000 active; further: nearly all actives have a fitted effect of over 55% in size
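Growth of hTDP1-complemented DT40 Tdp1-knockout cells is measured by ATP luminescence after at least 48 hr compound exposure at 37 °C, with DMSO substituting for the 20 nM CPT used in the parallel screen.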
KB-3-1 tox = KB-3-1 parental cell cytotoxicity. KB-3-1 viability, CellTiter-Glo ATP luminescence, 72 h. Potency, µM (doses to about 46.1 µM), usual class: cytotoxic. 1.4% of 400,000 active; further: nearly all actives have a fitted effect of over 60% in size
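Cytotoxicity measured as CellTiter-Glo luminescence after 72 h at 37 C. Compound titrations were pinned onto drug-naive KB-3-1 parental adenocarcinoma cells grown in DMEM with 10% FBS, and normalized data fitted to concentration-response curves.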
KB-V1 cytotox = KB-V1 MDR subline cytotoxicity; KB-V1 MDR cells viability, CellTiter-Glo, 72 h; Potency, µM (series often up to 46.1 µM), most hits filed as cytotoxic; 3.4% of 400,000 active; AID 1347076; further: nearly all actives have a fitted effect of over 60% in size
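qHTS viability screen in drug-selected KB-V1 MDR cells: 72 h compound treatment at 37 degrees C, ATP luminescence end point.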
HT1080NT lethal = kills 2HG-producing HT-1080-NT fibrosarcoma cells. HT-1080-NT fibrosarcoma viability, CellTiter-Glo ATP luminescence, 48 h. Potency, µM (doses to about 46.1 µM), without a hit: top-dose activity, negative = less viability, usual class: cytotoxic. 1.6% of 360,000 active;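 further: NT is the 2HG producing partner of a matched IDH1 knockdown line; 0% = DMSO-treated cells and -100% = media-only wells without cells; nearly all actives have a fitted effect of over 55% in size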
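Luminescent CellTiter-Glo readout after 48 hours of compound exposure at 37 degrees C defined viability of HT-1080-NT cells. Activity was normalized to DMSO wells and cell-free media wells; concentration-response curves were fitted and assigned curve classes.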
Numbers without * were called inactive; i = inactive; u = inconclusive; x = not tested or not shown; [ ] = dose if it differs, or a comment. The call rests on the fitted dose curve; in most records, active means well fitted curve in the direction sought with a large enough effect; inconclusive means small, poorly fitted or top-dose-only effect, or another doubt; inactive means no such curve, though single readings can be large; an effect the other way counts as inactive or inconclusive. Unless noted, on the % scale 0 is the no-effect control and ±100 the full control effect; potency means the concentration at half of the fitted maximal effect.

SMILES	TDP1 cell CPT	HT1080 IDH1KD tx	TDP1 cell noCPT	KB-3-1 tox	KB-V1 cytotox	HT1080NT lethal
CN1CCN(S(=O)(=O)c2cnccc2N2CCN(c3cccc(Cl)c3)CC2)CC1	18µM*	u	18µM*	i	i	u
COc1cc(-c2n[nH]c(=S)n2-c2cccc(C(F)(F)F)c2)cc(OC)c1OC	-8%	9%	-18%	i	23µM*	9%
CCOc1cc(N2CCOCC2)c(OCC)cc1NC(=O)c1cccc(N(C)C)c1	u	-12%	21µM*	i	i	-9%
COc1ccccc1NC(=O)N1CCC(c2nc3cc(C)c(C)cc3[nH]2)CC1	3.7µM*	5.8µM*	1.8µM*	1.6µM*	9.2µM*	5.8µM*
CC(=O)Nc1ccc(C(=O)COC(=O)C2CC2)c(F)c1	14%	9%	5%	i	u	19%
Cc1cc(C)cc(OCC(=O)N(Cc2cccs2)C2CCS(=O)(=O)C2)c1 (stereo not given)	-16%	-2%	0%	i	8.2µM*	-3%
Cc1cccc(C)c1NC(=O)Nc1nc(C(N)c2ccccc2Cl)cs1 (stereo not given)	u	u	16µM*	i	i	u
O=C(COc1ccccc1)Nc1nc(-c2ccncc2)cs1	21µM*	-3%	16µM*	i	u	0%
CC(C)c1ccc(NC(=O)c2cc(S(=O)(=O)NCc3ccccc3Cl)ccc2F)cc1	6.5µM*	x	9.2µM*	u	u	x
COc1ccc(NC(=O)c2cccc(Cn3cc(Br)c([N+](=O)[O-])n3)c2)c(C)c1	u	11%	18µM*	i	u	25%
COc1cc(Nc2cccc[n+]2C)cc(OC)c1OC	16%	0%	5%	i	i	-4%
Cc1nc(Nc2cccc(F)c2)c2oc3ccccc3c2n1	u	-22%	u	i	i	-14%
O=[N+]([O-])c1cccc(C2NCC(c3ccccc3Cl)c3c2[nH]c2ccccc32)c1 (stereo not given)	u	26µM*	u	i	16µM*	u
O=C(c1cccc(S(=O)(=O)N2CCN(c3ccccc3)CC2)c1)N1CCCCCCC1	u	-12%	13µM*	i	i	-2%
Cc1ccc(NCCC(=O)c2ccc(Cl)c(Cl)c2)cc1	u	-29%	u	i	i	-5%
COc1ccc2[nH]c(=O)c(CN(CCc3ccccc3)C(C)=O)cc2c1	-26%	2%	-16%	i	i	9%[9.24 µM]
O=C(Nc1ccc(Cl)cc1C(=O)NCc1cccnc1)c1ccc(Cl)cc1Cl	u	u	18µM*	21µM*	u	u
O=c1nc(-c2ccccc2)nc(-c2ccccc2)[nH]1	0%	3%	u	i	i	-15%
CCOC(=O)c1cnc2ccc(Cl)cc2c1Nc1ccc(N2CCOCC2)cc1	15µM*	x	15µM*	i	i	x
NC(=O)c1cc2n(n1)C(C(F)(F)F)CC(c1ccco1)N2 (stereo not given)	-1%	16%	19%	u	u	14%
CN(C)c1ccc(-c2csc(C(O)(c3ccccc3)C(F)(F)F)n2)cc1 (stereo not given)	10µM*	u	7.3µM*	i	i	u
Cc1ccc(S(=O)(=O)Nc2cc3c(C(=O)OCc4ccccc4)c(C)oc3c3ccccc23)cc1	u	x	u	i	i	x
CC(=O)N1CCC2(CC1)C/C(=N\NC(=S)Nc1ccc(C)cc1)c1cc(O)ccc1O2	15µM*	u	u	u	i	u
Cc1ccc(C(C(=O)NCc2ccco2)N(C(=O)CNC(=O)c2cccs2)c2ccc(C)cc2C)cc1 (stereo not given)	29µM*	-28%	6.5µM*	i	i	-16%
CC(C)CC1C(=O)N(Cc2cn(CCC3OCCO3)nn2)CCS(=O)(=O)N1Cc1ccc(-c2ccc(F)nc2)cc1 (stereo not given)	0%	-3%	-24%	i	i	-6%
SMILES	TDP1 cell CPT	HT1080 IDH1KD tx	TDP1 cell noCPT	KB-3-1 tox	KB-V1 cytotox	HT1080NT lethal
CN(C)c1ccc(/C=C/c2nnnn2-c2ccccc2)cc1	u	4%	u	i	u	13%
Cc1ccc(SC[C@H](CC(C)C)N2CCN(CCc3ccccc3)CCC2=O)cc1	u	-15%	u	u	i	-25%
COc1ccc(S(=O)(=O)N(C)C[C@H]2Oc3ccc(NC(=O)Cc4cn(C)c5ccccc45)cc3C(=O)N([C@@H](C)CO)C[C@@H]2C)cc1	u	-12%	15µM*	i	u	-7%
CCN(c1ccc(C(=O)CSc2nnc(C3CC3)n2C2CC2)cc1)S(C)(=O)=O	-21%	-3%	2%	i	i	-1%[9.24 µM]
COc1ccccc1N1CCN(S(=O)(=O)c2ccc(F)c(C(=O)Nc3ccc(Cl)cc3C(F)(F)F)c2)CC1	u	x	21µM*	i	i	x
O=C(NCc1ccco1)c1cccc(S(=O)(=O)N2CCN(Cc3ccccc3)CC2)c1	-14%	0%	-28%	i	i	-1%
COc1ccc(CN2CCN(C(=O)c3cccc(OC)c3OC)CC2)cc1OC	-2%	8%	6%	i	i	2%
Cc1ccc(Nc2sc(C(=O)c3ccccc3)c(N)c2C(=O)NC(C)C)cc1	u	x	u	i	i	x
Cc1cccc(NS(=O)(=O)c2cccc(C(=O)NCC(c3ccco3)N3CCCCC3)c2)c1 (stereo not given)	21µM*	0%	23µM*	i	u	-6%
COc1cc(-c2nc3ccc(N4CCN(C)CC4)cc3[nH]2)cc(OC)c1OC	u	-12%	u	i	i	0%
CC1=C(C(=O)Nc2ccccc2)C(c2ccc(Br)cc2)n2nc(CCCO)nc2N1 (stereo not given)	-4%	x	3%	i	i	x
Oc1ccccc1-c1cc(-c2ccc3c(c2)OCCO3)n[nH]1	u	u	u	i	u	u
CCN1CCc2c(OCC(=O)N3CCCc4ccccc43)cccc2C1=O	-22%	0%	-29%	i	u	1%
Cc1ccc(-c2onc3ccc(Cl)cc23)cc1	-14%	-5%	u	i	i	-7%
CCCCOc1cccc(C(=O)NC(=S)Nc2cccc(C(F)(F)F)c2)c1	u	-2%	29µM*	i	i	-12%
CCCCN(Cc1ccccc1)S(=O)(=O)c1cc(Br)cc2c1N(C(=O)C1CC1)CC2	9.2µM*	x	9.2µM*	i	i	x
Cc1ccc(Oc2nc3ccccn3c(=O)c2/C=C(\C#N)c2nc3ccccc3s2)c(C)c1	12µM*	x	4.1µM*	i	i	x
CC(=O)c1c(O)c2ccccc2n(C)c1=O	4%	2%	-9%	i	i	-3%

Assay outcomes (PubChem BioAssay)
